Among the data in PubChem BioAssay (EPA / NIEHS) are outcome and AC50 values, retold here.

Test [1] has as its target Myc proto-oncogene protein (Homo sapiens) (UniProt P01106). In words: ATG_Myc_CIS: Attagene CIS-FACTORIAL HepG2 Assay for human Myelocytomatosis (Myc) Proto-Oncogene Transcription Factor (AID 2282990). Conditions: HepG2, Attagene cis-reporter transcription factor activity; actives raise or lower the signal. In a few lines: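 Read-out: fluorescent reporter mRNA fragments resolved by capillary electrophoresis after RT-PCR. Human HepG2 liver cells carried transfected cis-element reporter units and were dosed for 24 h. Gain or loss of signal fitted relative to DMSO baseline.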

The nature of test [2]: ATG_NF_kB_CIS: Attagene CIS-FACTORIAL HepG2 Assay for human Nuclear Factor Kappa B (NF-kB) (AID 2282991). To be noted: HepG2 Attagene cis-factorial NF-kB reporter mRNA; actives raise or lower the signal. In a few lines:
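Endogenous transcription factor activity in HepG2 was captured via cis-regulated reporter constructs; after 24 h dosing, reporter mRNA was reverse-transcribed, amplified, fluorescently labelled and sized by capillary electrophoresis, with activity fitted bidirectionally relative to DMSO.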

Test [3] can be described thus: ATG_NRF2_ARE_CIS: Attagene CIS-FACTORIAL HepG2 Assay for human Nuclear Factor Erythroid 2 Related Factor 2 (NFR2) response to Antioxidant Response Elements (ARE) (AID 2282992).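 For AC50: reporter mRNA level measured by RT-PCR and capillary electrophoresis fluorescence.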 Conditions: HepG2 Attagene ARE/NRF2 reporter, transcription factor activity; actives raise or lower the signal. In a few lines:
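Fluorescence intensity of reporter-specific cDNA fragments, separated by capillary electrophoresis, reflects mRNA induction in transfected HepG2 cells at 24 h. Activity is fitted bidirectionally, DMSO serving as baseline.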

Test [4] is described as follows: ATG_Oct_MLP_CIS: Attagene CIS-FACTORIAL HepG2 Assay for human Octamer-Binding Transcription Factor (Oct) (AID 2282993). Conditions: HepG2 Attagene cis-factorial Oct reporter, mRNA; actives raise or lower the signal. Put shortly:
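Read-out: reporter mRNA via RT-PCR plus capillary electrophoresis of 6-FAM-labelled fragments. Transiently transfected HepG2, 24 h exposure, endogenous TF activity on cis elements. Gain or loss of signal fitted relative to DMSO.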

Test [5] concerns the target Cellular tumor antigen p53 (Homo sapiens) (UniProt P04637). In words: ATG_p53_CIS: Attagene CIS-FACTORIAL HepG2 Assay for human p53 Transcription Factor (AID 2282994). To be noted: HepG2 p53 cis-element reporter, Attagene mRNA; actives raise or lower the signal. In a few lines: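 Transiently transfected HepG2 (multiple cis reporter transcription units); exposure 24 h; reporter RNA via RT-PCR, 6-FAM extension, 2 h HpaI digest at 37 C, CE detection; DMSO baseline.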

A short description of test [6]: BSK_3C_TissueFactor: BioMAP Diversity Plus: 3C Assay for Tissue Factor Biomarker Activity (AID 2282997). Conditions: BioMAP 3C HUVEC, tissue factor biomarker readout; actives raise or lower the signal. Put shortly:
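Cells used were primary human umbilical vein endothelial cells. They were dosed with chemical, and after 24 h Tissue Factor was quantified by ELISA. Curves were fitted bidirectionally with DMSO as baseline.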

Test [7] can be described thus: BSK_3C_uPAR: BioMAP Diversity Plus: 3C Assay for Urokinase-type plasminogen activator receptor (uPAR) Biomarker Activity (AID 2282998). To be noted: BioMAP 3C HUVEC, uPAR biomarker ELISA; actives raise or lower the signal. In a few lines: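 HUVEC primary cells; 24 h post-dose; uPAR by ELISA; gain or loss of signal fitted bidirectionally vs DMSO baseline.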
Background: An ELISA detects its analyte on a solid surface through an enzyme-linked reagent.

Test [8] is described as follows: BSK_3C_VCAM1: BioMAP Diversity Plus: 3C Assay for Vascular cell adhesion molecule 1 (VCAM1) Biomarker Activity (AID 2282999). Conditions: BioMAP 3C HUVEC, VCAM1 ELISA, cytokine-stimulated; actives raise or lower the signal. Put shortly: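 HUVEC primary cells, 24 h compound exposure; VCAM-1 by ELISA; gain/loss of signal fitted bidirectionally vs DMSO baseline.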
The nature of test [9]: BSK_4H_Eotaxin3: BioMAP Diversity Plus: 4H Assay for Eotaxin 3 Biomarker Activity (AID 2283000).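 For outcome: CCL26 protein level quantified by ELISA in parallel with SRB cytotoxicity check.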 To be noted: primary human endothelial cells (HUVEC); actives raise or lower the signal. Put shortly: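 Endothelial primary cells (human umbilical vein) exposed to compound for 24 h. ELISA detection of Eotaxin-3.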
For test [10], the target named is human Peroxisome Proliferator-activated Receptor delta (PPARd), PPARD (gene 5467) (UniProt Q03181). In words: ATG_PPARd_TRANS: Attagene TRANS-FACTORIAL HepG2 Assay for human Peroxisome Proliferator-activated Receptor delta (PPARd) (AID 2283002; active = hit-call score of the fitted dose curve at least 0.9, where 1 is the maximum). In a few lines: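 Read-out: reporter mRNA induction, quantified by fluorescent RT-PCR products resolved by capillary electrophoresis. Human HepG2 liver cells carried transiently transfected Gal4-UAS reporter constructs with chimeric NR-Gal4 fusions. Cells were dosed for 24 h; DMSO served as baseline.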
human Peroxisome Proliferator-activated Receptor delta (PPARd), PPARD (gene 5467), sequence (Q03181 whole entry, looked up, the tested form may be a part): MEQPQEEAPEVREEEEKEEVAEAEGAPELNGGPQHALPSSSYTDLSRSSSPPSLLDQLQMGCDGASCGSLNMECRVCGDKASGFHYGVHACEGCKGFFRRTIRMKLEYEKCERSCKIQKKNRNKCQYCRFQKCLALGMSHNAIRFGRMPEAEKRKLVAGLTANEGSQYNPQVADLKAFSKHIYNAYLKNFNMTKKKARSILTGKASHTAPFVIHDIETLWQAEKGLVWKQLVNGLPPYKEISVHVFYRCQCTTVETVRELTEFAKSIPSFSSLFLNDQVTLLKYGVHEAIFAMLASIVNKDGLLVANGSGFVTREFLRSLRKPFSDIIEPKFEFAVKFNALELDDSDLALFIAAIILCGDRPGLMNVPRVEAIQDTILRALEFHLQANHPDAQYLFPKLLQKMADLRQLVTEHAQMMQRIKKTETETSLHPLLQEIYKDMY

Read-out in test [11]: Intercellular Adhesion Molecule 1 (ICAM1), ICAM1 (gene 3383)
In words: BSK_3C_ICAM1: BioMAP Diversity Plus: 3C Assay for Intercellular Adhesion Molecule 1 (ICAM1) Biomarker Activity (AID 2283003). Conditions: primary human endothelial cells (HUVEC); actives raise or lower the signal. In a few lines:
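Chemicals are dosed onto primary human umbilical vein endothelium (3C system). After 24 h, ICAM-1 is measured by ELISA, and responses are fitted bidirectionally relative to DMSO.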

Test [12] in a line: BSK_3C_Proliferation: Cell Proliferation Assessment in the BioMAP Diversity Plus: 3C Assay (AID 2283006).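 For AC50: potency may reflect either rise or fall in cell number versus DMSO.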 To be noted: primary human endothelial cells (HUVEC). In a few lines:
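Cells (human umbilical vein endothelial, sub-confluent) receive test chemical; after 48 h they are fixed in 10% trichloroacetic acid, stained with 0.1% SRB and read at 560 nm. Activity is referenced to DMSO, fitting increases and decreases.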

Test [13] has as its target Peroxisome proliferator-activated receptor gamma (Homo sapiens) (UniProt P37231). In words: ATG_PPARg_TRANS: Attagene TRANS-FACTORIAL HepG2 Assay for human Peroxisome Proliferator-activated Receptor-gamma (PPARg) (AID 2283007; active = hit-call score of the fitted dose curve at least 0.9, where 1 is the maximum). Put shortly: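 A TRANS-format multiplexed reporter assay measures activity of an exogenous chimeric NR-Gal4 protein in HepG2 cells. After 24 h of chemical exposure, reporter transcripts are amplified, fluorescently labelled and sized by capillary electrophoresis, with gain of signal scored against DMSO.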

For test [14], the target named is human Peroxisome Proliferator-activated Receptor alpha (PPARa), PPARA (gene 5465) (UniProt Q07869). In words: ATG_PPARa_TRANS: Attagene TRANS-FACTORIAL HepG2 Assay for human Peroxisome Proliferator-activated Receptor alpha (PPARa) (AID 2283001; active = hit-call score of the fitted dose curve at least 0.9, where 1 is the maximum). Put shortly: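 HepG2, transient MRTU transfection, 24 h treatment. RT-PCR → FAM labelling → capillary electrophoresis. Fit vs DMSO, positive direction.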

Test [15] addresses Nuclear receptor subfamily 1 group I member 2 (Homo sapiens) (UniProt O75469). In words: ATG_PXR_TRANS: Attagene TRANS-FACTORIAL HepG2 Assay for human Pregnane X Receptor (PXR) (AID 2283008; active = hit-call score of the fitted dose curve at least 0.9, where 1 is the maximum). Put shortly: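 Transient HepG2 transfectants carrying multiplexed reporter transcription units; PXR activity read through a Gal4 chimera. 24 h exposure. RT-PCR/CE fluorescence; upward curve fit referenced to DMSO.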

In test [16] the target is human Retinoic Acid Receptor gamma (RARg), RARG (gene 5916) (UniProt P13631). In words: ATG_RARg_TRANS: Attagene TRANS-FACTORIAL HepG2 Assay for human Retinoic Acid Receptor gamma (RARg) (AID 2283009; active = hit-call score of the fitted dose curve at least 0.9, where 1 is the maximum). Put shortly:
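TRANS format measured activity of exogenous NR-GAL4 fusion (RARg) in transfected HepG2 liver cells after 24 h dosing. Induced reporter RNA was detected by RT-PCR/capillary electrophoresis fluorescence, analysed in the positive direction against DMSO.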

In test [17] the target is human RAR-related Orphan Receptor beta (RORb), RORB (gene 6096) (UniProt Q92753). In words: ATG_RORb_TRANS: Attagene TRANS-FACTORIAL HepG2 Assay for human RAR-related Orphan Receptor beta (RORb) (AID 2283010; active = hit-call score of the fitted dose curve at least 0.9, where 1 is the maximum). In a few lines:
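Transfect HepG2 with multiple GAL4-UAS reporter transcription units; dose chemicals for 24 h; isolate RNA, reverse-transcribe and PCR-amplify reporter sequences; label, digest and resolve fragments by capillary electrophoresis; fit increases relative to DMSO.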

Test [18] addresses human Retinoic Acid Receptor beta (RARb), RARB (gene 5915) (UniProt P10826). In words: ATG_RARb_TRANS: Attagene TRANS-FACTORIAL HepG2 Assay for human Retinoic Acid Receptor beta (AID 2283004; active = hit-call score of the fitted dose curve at least 0.9, where 1 is the maximum). In a few lines:
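HepG2, transient MRTU transfection, NR–Gal4 chimera, 24 h treatment; RT-PCR plus CE fluorescence detection of reporter mRNA; gain of signal vs DMSO.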

Test [19] deals with Retinoic acid receptor alpha (Homo sapiens) (UniProt P10276). In words: ATG_RARa_TRANS: Attagene TRANS-FACTORIAL HepG2 Assay for human Retinoic Acid Receptor alpha (RARa) (AID 2283005; active = hit-call score of the fitted dose curve at least 0.9, where 1 is the maximum). In a few lines: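 HepG2 transiently transfected with multiplex GAL4-UAS reporter units including a human RARa–GAL4 chimera; 24 h compound exposure. Reporter mRNA quantified by RT-PCR, 6-FAM labeling and capillary electrophoresis; gain of signal versus DMSO.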
Retinoic acid receptor alpha (Homo sapiens), sequence (P10276 whole entry, looked up, the tested form may be a part): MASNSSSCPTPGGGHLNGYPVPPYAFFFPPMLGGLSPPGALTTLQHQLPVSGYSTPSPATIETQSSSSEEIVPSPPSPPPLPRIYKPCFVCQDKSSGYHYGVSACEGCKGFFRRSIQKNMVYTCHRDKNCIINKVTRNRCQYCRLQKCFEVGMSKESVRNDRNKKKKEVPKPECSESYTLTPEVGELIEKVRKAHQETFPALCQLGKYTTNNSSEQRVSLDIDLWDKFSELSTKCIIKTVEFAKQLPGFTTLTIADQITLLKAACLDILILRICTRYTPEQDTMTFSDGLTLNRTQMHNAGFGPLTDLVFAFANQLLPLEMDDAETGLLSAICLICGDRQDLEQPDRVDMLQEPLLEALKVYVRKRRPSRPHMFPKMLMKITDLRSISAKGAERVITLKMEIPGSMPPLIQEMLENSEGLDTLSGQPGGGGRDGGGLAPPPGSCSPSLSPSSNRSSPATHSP

In test [20] the target is human RAR-related Orphan Receptor gamma (RORg), RORC (gene 6097) (UniProt P51449). In words: ATG_RORg_TRANS: Attagene TRANS-FACTORIAL HepG2 Assay for human RAR-related Orphan Receptor gamma (RORg) (AID 2283011; active = hit-call score of the fitted dose curve at least 0.9, where 1 is the maximum). In a few lines: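 Activity is scored as increase in GAL4-UAS reporter mRNA over DMSO, detected by fluorescent RT-PCR and capillary electrophoresis in HepG2 cells transiently expressing a RORg-Gal4 chimera, 24 h after dosing.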
human RAR-related Orphan Receptor gamma (RORg), RORC (gene 6097), sequence (P51449 whole entry, looked up, the tested form may be a part): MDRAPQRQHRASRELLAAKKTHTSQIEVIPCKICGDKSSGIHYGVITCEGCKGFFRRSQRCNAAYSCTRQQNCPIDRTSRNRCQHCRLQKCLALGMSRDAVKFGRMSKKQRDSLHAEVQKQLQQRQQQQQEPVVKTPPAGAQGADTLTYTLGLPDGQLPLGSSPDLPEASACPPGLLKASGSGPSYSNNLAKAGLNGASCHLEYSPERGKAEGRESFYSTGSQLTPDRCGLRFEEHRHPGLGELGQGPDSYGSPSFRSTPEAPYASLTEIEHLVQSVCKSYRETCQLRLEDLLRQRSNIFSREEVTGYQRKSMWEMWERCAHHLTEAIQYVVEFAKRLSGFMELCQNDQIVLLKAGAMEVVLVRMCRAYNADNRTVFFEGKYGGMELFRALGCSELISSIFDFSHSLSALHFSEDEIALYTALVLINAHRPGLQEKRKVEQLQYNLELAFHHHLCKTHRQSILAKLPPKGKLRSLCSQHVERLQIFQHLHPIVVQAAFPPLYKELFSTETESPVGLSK

Records with an inconclusive call do not appear. Activity calls are given as the source filed them. Rule for the calls, unless noted: active = hit-call score of the fitted dose curve at least 0.9, where 1 is the maximum; inactive = score below 0.9.

human Retinoic Acid Receptor gamma (RARg), RARG (gene 5916), sequence (P13631 whole entry, looked up, the tested form may be a part): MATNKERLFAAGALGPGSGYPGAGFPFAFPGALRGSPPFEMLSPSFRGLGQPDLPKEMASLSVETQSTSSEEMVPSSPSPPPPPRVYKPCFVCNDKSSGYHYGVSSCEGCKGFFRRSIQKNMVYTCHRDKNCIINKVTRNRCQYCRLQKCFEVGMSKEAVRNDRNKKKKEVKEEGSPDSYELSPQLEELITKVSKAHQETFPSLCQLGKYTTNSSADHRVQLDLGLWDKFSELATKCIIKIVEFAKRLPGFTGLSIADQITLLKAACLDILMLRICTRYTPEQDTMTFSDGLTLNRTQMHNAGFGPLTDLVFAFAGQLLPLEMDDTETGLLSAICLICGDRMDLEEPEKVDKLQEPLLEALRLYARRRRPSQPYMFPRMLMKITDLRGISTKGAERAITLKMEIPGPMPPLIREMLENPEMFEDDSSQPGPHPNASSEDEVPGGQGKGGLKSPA
human Retinoic Acid Receptor beta (RARb), RARB (gene 5915), sequence (P10826 whole entry, looked up, the tested form may be a part): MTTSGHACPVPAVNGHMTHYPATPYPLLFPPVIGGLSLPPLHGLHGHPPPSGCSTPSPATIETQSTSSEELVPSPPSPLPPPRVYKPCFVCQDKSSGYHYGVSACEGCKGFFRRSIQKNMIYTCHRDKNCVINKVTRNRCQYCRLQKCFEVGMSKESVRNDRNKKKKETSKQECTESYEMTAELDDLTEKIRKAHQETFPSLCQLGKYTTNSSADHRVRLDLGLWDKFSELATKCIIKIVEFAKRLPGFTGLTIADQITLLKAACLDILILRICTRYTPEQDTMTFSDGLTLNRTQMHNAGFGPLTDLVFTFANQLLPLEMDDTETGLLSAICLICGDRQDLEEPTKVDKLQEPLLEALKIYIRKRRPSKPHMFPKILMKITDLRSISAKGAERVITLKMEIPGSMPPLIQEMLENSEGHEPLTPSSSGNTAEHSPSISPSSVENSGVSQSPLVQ
Cellular tumor antigen p53 (Homo sapiens), sequence (P04637 whole entry, looked up): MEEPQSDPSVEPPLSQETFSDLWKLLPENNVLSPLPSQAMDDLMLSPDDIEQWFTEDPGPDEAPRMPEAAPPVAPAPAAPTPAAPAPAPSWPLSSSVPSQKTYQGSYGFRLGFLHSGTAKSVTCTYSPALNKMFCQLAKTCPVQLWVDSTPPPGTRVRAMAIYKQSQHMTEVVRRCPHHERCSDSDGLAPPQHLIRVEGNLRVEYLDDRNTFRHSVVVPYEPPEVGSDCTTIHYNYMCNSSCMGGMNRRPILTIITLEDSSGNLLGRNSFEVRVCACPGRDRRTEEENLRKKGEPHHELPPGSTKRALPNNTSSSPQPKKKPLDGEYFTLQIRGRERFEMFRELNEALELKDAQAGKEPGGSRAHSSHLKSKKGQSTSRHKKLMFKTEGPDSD
Myc proto-oncogene protein (Homo sapiens), sequence (P01106 whole entry, looked up, the tested form may be a part): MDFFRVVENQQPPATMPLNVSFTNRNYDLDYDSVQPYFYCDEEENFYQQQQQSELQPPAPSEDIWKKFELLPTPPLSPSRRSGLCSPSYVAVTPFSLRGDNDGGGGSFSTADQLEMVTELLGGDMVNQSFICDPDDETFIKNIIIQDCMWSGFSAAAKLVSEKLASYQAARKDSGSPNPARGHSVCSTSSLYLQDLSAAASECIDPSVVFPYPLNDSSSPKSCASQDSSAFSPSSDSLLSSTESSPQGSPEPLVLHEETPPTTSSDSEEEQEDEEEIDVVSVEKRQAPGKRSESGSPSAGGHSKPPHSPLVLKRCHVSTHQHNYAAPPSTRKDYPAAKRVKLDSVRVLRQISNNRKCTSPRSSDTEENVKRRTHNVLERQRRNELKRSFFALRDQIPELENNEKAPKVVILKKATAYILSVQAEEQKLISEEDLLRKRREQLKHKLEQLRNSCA
Nuclear receptor subfamily 1 group I member 2 (Homo sapiens), sequence (O75469 whole entry, looked up, the tested form may be a part): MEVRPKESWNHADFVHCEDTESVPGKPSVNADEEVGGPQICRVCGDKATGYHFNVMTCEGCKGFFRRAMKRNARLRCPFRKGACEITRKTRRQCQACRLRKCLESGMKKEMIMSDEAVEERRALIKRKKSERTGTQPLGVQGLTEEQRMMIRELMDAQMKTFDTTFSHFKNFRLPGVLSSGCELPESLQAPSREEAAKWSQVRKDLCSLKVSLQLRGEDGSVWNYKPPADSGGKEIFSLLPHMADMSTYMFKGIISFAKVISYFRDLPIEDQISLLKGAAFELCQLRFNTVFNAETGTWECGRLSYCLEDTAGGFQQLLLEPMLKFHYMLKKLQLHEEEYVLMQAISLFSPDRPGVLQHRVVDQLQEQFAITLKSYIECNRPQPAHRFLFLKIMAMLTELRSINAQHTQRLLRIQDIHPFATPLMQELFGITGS
Peroxisome proliferator-activated receptor gamma (Homo sapiens), sequence (P37231 whole entry, looked up, the tested form may be a part): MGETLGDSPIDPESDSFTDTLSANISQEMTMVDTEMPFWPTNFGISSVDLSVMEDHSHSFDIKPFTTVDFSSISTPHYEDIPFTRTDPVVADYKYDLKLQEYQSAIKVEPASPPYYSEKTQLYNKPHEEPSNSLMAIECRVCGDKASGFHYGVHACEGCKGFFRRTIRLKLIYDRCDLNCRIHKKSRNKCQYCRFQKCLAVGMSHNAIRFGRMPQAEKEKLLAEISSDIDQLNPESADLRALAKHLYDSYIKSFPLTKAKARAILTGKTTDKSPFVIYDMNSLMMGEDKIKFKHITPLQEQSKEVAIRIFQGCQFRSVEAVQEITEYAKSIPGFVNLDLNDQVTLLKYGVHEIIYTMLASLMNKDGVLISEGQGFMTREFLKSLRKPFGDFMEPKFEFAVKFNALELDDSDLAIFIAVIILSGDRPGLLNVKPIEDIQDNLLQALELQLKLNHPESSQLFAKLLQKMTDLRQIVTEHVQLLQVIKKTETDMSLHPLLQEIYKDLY
human RAR-related Orphan Receptor beta (RORb), RORB (gene 6096), sequence (Q92753 whole entry, looked up, the tested form may be a part): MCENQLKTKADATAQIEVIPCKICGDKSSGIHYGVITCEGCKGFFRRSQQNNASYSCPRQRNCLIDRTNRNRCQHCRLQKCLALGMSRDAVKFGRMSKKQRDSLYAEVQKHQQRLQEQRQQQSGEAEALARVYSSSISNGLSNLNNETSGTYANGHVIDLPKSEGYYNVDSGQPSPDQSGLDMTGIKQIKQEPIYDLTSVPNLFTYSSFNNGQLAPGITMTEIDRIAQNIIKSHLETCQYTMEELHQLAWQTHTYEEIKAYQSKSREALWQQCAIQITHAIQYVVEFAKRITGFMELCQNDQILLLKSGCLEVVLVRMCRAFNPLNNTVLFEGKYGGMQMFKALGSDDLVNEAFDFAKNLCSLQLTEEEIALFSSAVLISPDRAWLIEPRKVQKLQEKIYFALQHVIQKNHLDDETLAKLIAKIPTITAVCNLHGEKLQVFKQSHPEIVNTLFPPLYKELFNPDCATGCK

A word on the AC50: it is the concentration giving half of the maximal activity seen. Turning to `CCOc1cccc(-n2cc(C(=O)N3CCN(c4cc(C(=O)O)c5ccccc5c4)CC3)nc2-c2ccc(C)cc2)c1`, the molecule was called inactive in test [1], in test [2], in test [5] and in test [10]. Besides, the AC50 in test [3] is 8.42 µM (active); in test [4] it was 25.4 µM (active); in test [6], 28.7 µM (active); in [7] it was 13.9 µM (active); in [8] it was 27.9 µM (active); in test [9], 33.1 µM (active). The AC50 in [11] is 29.7 µM (active); in [12] it was 13.5 µM (active); in [13], 7.92 µM (active).

Consider `Cc1ccc(O)cc1`, for which the molecule was classed as inactive in [1], in [2], in test [3], in test [4], in test [5] and in test [6]. In addition, the result in test [7], in [8], in test [9] and in test [12] was inactive.

For the molecule `COCCOc1cc2cc(C(=O)NC3CCN(C(C)C)CC3)n(CC(=O)Nc3ccc(Cl)cn3)c2cn1`, the call in test [1], in test [5], in test [6], in test [7], in test [8] and in test [14] was inactive. For the same molecule, the outcome in test [12], in [15], in test [16] and in test [17] was inactive. Also, the results for the AC50 in test [2], in test [3] and in [4] were 180 µM (active), 72.9 µM (active) and 119 µM (active), respectively.

Regarding `O=C(OC[C@H]1O[C@@H](OC(=O)c2cc(O)c(O)c(OC(=O)c3cc(O)c(O)c(O)c3)c2)[C@H](OC(=O)c2cc(O)c(O)c(OC(=O)c3cc(O)c(O)c(O)c3)c2)[C@@H](OC(=O)c2cc(O)c(O)c(OC(=O)c3cc(O)c(O)c(O)c3)c2)[C@@H]1OC(=O)c1cc(O)c(O)c(OC(=O)c2cc(O)c(O)c(O)c2)c1)c1cc(O)c(O)c(OC(=O)c2cc(O)c(O)c(O)c2)c1`, the result in [1], in test [2], in test [3], in test [4], in [5] and in test [7] was inactive. For the same molecule, the molecule was classed as inactive in test [18], in test [19], in test [15], in test [16], in test [17] and in test [20]. Besides, the AC50 in test [6] is 7.77 µM (active); in test [8], 11.2 µM (active); in test [9], 8.95 µM (active); in [12], 9.47 µM (active).

Consider `CCOCCOCCOCCO`, for which the molecule was classed as inactive in [1], in test [2], in [3], in [4], in test [5] and in test [6]. The outcome in [7], in [8], in [9], in [11] and in test [12] was inactive.

For the molecule `Clc1nc(Cl)c(Cl)c(Cl)c1Cl`, the call in test [1], in test [2], in [4], in test [5], in test [6] and in [7] was inactive. Moreover, the molecule was classed as inactive in [10], in test [11], in [18], in test [16] and in test [20]. The AC50 in [3] was 11.2 µM (active); in test [8], 16.5 µM (active); in test [12], 20 µM (active).

`CCOC(=O)CC(CC(=O)OCC)(OC(C)=O)C(=O)OCC`: the outcome in test [1], in test [2], in test [4], in [5], in test [6] and in test [7] was inactive. In addition, the outcome in test [8], in test [9], in [19], in test [12] and in [15] was inactive. Moreover, the AC50 in test [3] is 61.4 µM (active); in test [13], 52.3 µM (active).

Consider `Cc1c(-c2cccnc2)c2ccccc2n1CCCCC(=O)O`, for which the call in test [1], in [3], in test [4], in test [5], in [6] and in test [7] was inactive. Besides, the result in test [8], in test [9], in [10], in test [18], in [19] and in test [15] was inactive. Also, the molecule was classed as inactive in test [16] and in [20]. The AC50 was 100 µM (active) in [2] and 17.4 µM (active) in [12].
